# The list is not random: actives were taken first. Their share in the collection is about 9.3%.
# Rab9 promoter act: Rab9 promoter activation. AID 485297. Huh7 Rab9 promoter-luciferase reporter, luminescence, 24 h. hit rate 2.8% among 320,000. Potency, µM (top dose mostly 9.22 µM), without a hit: at the top dose activation, negative = inhibition, hits mostly activators; also: % of control where 0% means no effect; nearly all actives have a fitted effect of over 60% in size
#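 Stable Rab9-luc Huh7, 1500 cells/well, 2 h settle; cmpd in DMSO, 24 h, 37 °C/5% CO2; luciferase reagent 10 min RT; luminescence.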
# FLuc modulator: counter-screen for miR-21 project: firefly luciferase inhibitors or activators. Potency, µM (top dose mostly 57.5 µM), for inactives: top-dose activity change, negative = inhibition, actives largely listed as inhibitors. hit rate 6.9% among 360,000. purified FLuc, Km substrates, luminescence inhibition. P08659;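 also: plate controls were vehicle for no effect and reference inhibitor for full effect; nearly all actives have a fitted effect of over 55% in size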
# Target sequence (P08659 whole entry, looked up): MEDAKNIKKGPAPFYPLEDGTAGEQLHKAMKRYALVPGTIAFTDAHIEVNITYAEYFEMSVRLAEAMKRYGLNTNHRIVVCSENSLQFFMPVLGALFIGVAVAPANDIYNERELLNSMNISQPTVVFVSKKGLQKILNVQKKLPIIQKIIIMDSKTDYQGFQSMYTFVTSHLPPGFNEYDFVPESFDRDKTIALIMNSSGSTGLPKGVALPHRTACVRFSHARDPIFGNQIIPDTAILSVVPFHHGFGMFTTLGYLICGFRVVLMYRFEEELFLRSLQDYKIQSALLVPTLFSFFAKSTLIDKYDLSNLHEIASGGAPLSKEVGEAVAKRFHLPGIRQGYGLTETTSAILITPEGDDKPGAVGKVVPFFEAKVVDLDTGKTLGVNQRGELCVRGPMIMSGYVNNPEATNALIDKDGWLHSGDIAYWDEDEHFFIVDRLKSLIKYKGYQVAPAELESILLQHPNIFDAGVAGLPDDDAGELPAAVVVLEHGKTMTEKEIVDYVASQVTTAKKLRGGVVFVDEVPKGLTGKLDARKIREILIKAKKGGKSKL
#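 Purified P. pyralis luciferase (10nM final) with 10uM D-luciferin and 10uM ATP (Km levels) in 50mM Tris acetate pH 7.5, 10mM Mg acetate, 0.01% Tween-20, 0.05% BSA; qHTS 6-point titration, ~60 µM downward; luminescence read.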
# NPC1 promoter act: activators of NPC1 promoter; Huh7 NPC1 promoter luciferase reporter, 24 h; Potency, µM (doses to about 9.22 µM), for the others: at the top dose activation, usual class: activators; hit rate 2.4% among 320,000; also: % of control where 0% means no effect; nearly all actives have a fitted effect of over 60% in size
#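 Huh7 reporter cells (NPC1 promoter driving luciferase) are dosed with compound for 24 h at 37 °C, 5% CO2; luciferase detection reagent is then added and luminescence measured after 10 min at ambient temperature.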
# ELG1 genotoxic: induces genotoxicity in HEK293T cells with luciferase-tagged ELG1. HEK293T ELG1-luciferase reporter, luminescence, 16 h. Potency, µM (titrated, usually from 46 µM), inactives show at the highest dose activity change, positive = activation, actives largely listed as activators. hit rate 1.3% among 330,000. AID 504466; also: % of control where 0% means no effect; nearly all actives have a fitted effect of over 60% in size
#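 Step 1: seed 2,000 HEK293T ELG1-luciferase cells per well. Step 2: add compound or DMSO, incubate 16 hr at 37 °C. Step 3: ONE-Glo, 30 min at room temperature, read luminescence.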
# ELG1 repair inh: ELG1-dependent DNA repair inhibition | HEK293T ELG1-luciferase reporter, luminescence, 16 h; DNA damage induced by 5-fluorouridine | Potency, µM (highest dose often 46.1 µM), without a hit: at the top dose activity change, negative = inhibition, most hits filed as inhibitors | hit rate 2.3% among 330,000 | AID 504467; also: % is scaled to controls: 0 for no effect and ±100 for the full control effect; nearly all actives have a fitted effect of over 55% in size
#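 Luminescence from the luciferase reporter, measured 30 min after ONE-Glo reagent at room temperature, was the read-out. Beforehand, 2,000 cells per well were exposed for 16 hr at 37 °C to 5-fluorouridine together with compound or vehicle.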
# SMN2 splice enh: enhancers of SMN2 splice variant expression | HEK293 SMN2-luciferase splicing reporter, luminescence, 30-36 h | Potency, µM (doses to about 46.1 µM), for inactives: at the top dose activity change, positive = activation, actives largely listed as activators | hit rate 2.8% among 210,000 | AID 1458; also: % of control where 0% means no effect; nearly all actives have a fitted effect of over 55% in size
#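 HEK293 cells carry an SMN2 […]–luciferase reporter in which exon 7 inclusion puts luciferase in frame. Cells were plated 10-12 h before compound addition, then incubated 30-36 h at 37C. ONE-Glo luminescence was read; sodium butyrate at 4.5 mM final served as control.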
# The depositor's hits bear a star; ? = inconclusive; / = no result shown. Calls follow the shape of the dose curve; as a rule, active = well fitted curve in the direction sought with a large enough effect; inconclusive = small, poorly fitted or top-dose-only effect, or another doubt; inactive = no such curve, though single readings can be large; an effect the other way counts as inactive or inconclusive. Potency is read from the fitted curve at half-maximal effect.
SMILES,Rab9 promoter act,FLuc modulator,NPC1 promoter act,ELG1 genotoxic,ELG1 repair inh,SMN2 splice enh
COC(=O)c1ccccc1S(=O)(=O)N(Cc1ccco1)Cc1cc2cc(OC)ccc2[nH]c1=O,1%,3%,-3%,-11%,23µM*,8%
COc1ccc(C(=O)COc2ccc(C)cc2NC(C)=O)cc1,1.3µM*,-9%,3.5µM*,?,?,/
FC(F)(F)c1nc2ncc(Cl)cc2[nH]1,-3%,0%,-1%,-5%,?,-28%
COc1ccc(NC(=O)COc2ccc(N(C)S(=O)(=O)c3ccc(C)cc3)cc2)cc1,-6%,-10%,-1%,0%,?,-29%
O=C(NCc1cccnc1)C1COc2ccccc2O1 (stereo unspecified),3%,1%,-1%,1%,7%,-10%
Cc1cc(C(=O)COC(=O)c2nccnc2N)c(C)n1C,0.5µM*,9.5µM*,3.2µM*,6.5µM*,?,11µM*
N#Cc1cnn2c1nc(N1CCOCC1)c1ccccc12,0%,6%,-5%,1%,-3%,-7%
COc1ccc(-c2cc(C(=O)Oc3cccc(C)c3C)c3ccccc3n2)cc1,/,?,/,/,/,7%
CS(=O)(=O)N(CC(=O)Nc1ccc(Br)cc1)C1CCCCC1,-5%,-1%,-5%,-21%,-11%,/
N/C(=N\OC(=O)COc1ccc(Cl)cc1Cl)c1cccnc1,4%,6µM*,25%,?,?,?
COc1cccc(C(=O)NC(=S)Nc2cccnc2)c1,?,?,23%,11%,?,?
CC(NS(=O)(=O)c1cccc(Cl)c1)C(=O)N(C)C1CCN(C)CC1 (stereo unspecified),-4%,-1%,-4%,1%,25%,-7%
Cc1ccc2nc(-c3ccccn3)cc(C(=O)N3CCN(c4ncccn4)CC3)c2c1,-1%,19µM*,-1%,-12%,?,13%
Cc1ccc(S(=O)(=O)/N=C(/c2ccccc2)N(C)c2ccc(O)cc2)cc1,-2%,-19%,-3%,1%,-9%,-1%
O=C(Nc1ccc2c(c1)OCCO2)c1cc2sccc2n1Cc1ccc(F)cc1,28%,?,13%,-1%,?,-30%
O=C(Cc1cccs1)N/N=C\c1ccc([N+](=O)[O-])s1,-5%,-13%,-2%,-4%,15µM*,-58%
Cc1ccc(C(=O)NC2CC3CCC(C2)N3C)cc1 (stereo unspecified),0%,/,-1%,-1%,4%,/
O=C(O)c1ccc(S(=O)(=O)c2ccc(Sc3ccc(C(=O)O)c(C(=O)O)c3)cc2)cc1,-8%,11µM*,-7%,0%,5%,13%
Cc1cc(=O)oc(C)c1C(=O)OCC(=O)c1ccccc1,7%,?,10%,2%,?,-8%
Cn1c(=NC(=O)CS(=O)(=O)c2ccccc2)sc2ccccc21,?,2%,?,12%,?,/
CC(=O)Nc1ccc(NC(=O)c2ccc(NS(=O)(=O)c3cccc4cccnc34)cc2)cc1,2%,2%,-2%,1%,18%,/
CCCCn1nnc(NC(=O)c2ccc(-c3ccccc3[N+](=O)[O-])o2)n1,21%,?,5%,4%,?,24%
O=C(CSc1ccccn1)Nc1ccc2ccccc2c1,2.8µM*,4.8µM*,3.5µM*,?,?,/
CCn1nc(NC(=O)c2ccncc2)c2cc3ccc(C)cc3nc21,-2%,15µM*,4%,-2%,?,-13%
Nc1c(C(=O)Nc2ccccc2)sc2ncc([N+](=O)[O-])cc12,?,2%,?,9%,?,/
SMILES,Rab9 promoter act,FLuc modulator,NPC1 promoter act,ELG1 genotoxic,ELG1 repair inh,SMN2 splice enh
CC(=O)c1c(C)nc(-c2ccc(Cl)cc2)nc1N,3.2µM*,6.7µM*,3.5µM*,4.1µM*,?,10µM*
COc1ccc(-c2noc(N(C)CC(=O)Nc3cccc(C(F)(F)F)c3)n2)cc1,22%,8.5µM*,?,2%,?,9%
CCCCOC(=O)CSc1nnc(-c2ccc(Cl)cc2Cl)o1,-3%,?,6%,0%,17%,-21%
COc1ccccc1N1CCN(C(=O)/C=C/c2ccc3c(c2)OCO3)CC1,1%,-9%,-3%,-6%,-3%,-10%
COC(=O)c1cc(-c2cccc(OC)c2)n[nH]1,15%,?,4%,10%,?,?
CCn1c2ccccc2c2cc(NC(=O)COC(=O)c3ccccc3O)ccc21,-3%,1%,1%,?,3%,-5%
COC(=O)C(Cc1c[nH]c2ccccc12)NC(=O)c1ccccc1Br (stereo unspecified),-1%,4.3µM*,0%,0%,0%,/
CCCOC(=O)c1ccc(Oc2cn[nH]c2-c2ccc(OCC)cc2O)cc1,?,-1%,-4%,1%,?,-45%
COc1ccc(CN2CCN(C(=O)CC(C)C)CC2)c(OC)c1OC,-1%,4%,-7%,-2%,-13%,23%
Cc1ccccc1CSc1cn(CC(=O)N2CCCCC2)c2ccccc12,/,-19%,/,/,/,/
CCC(=O)N1CCc2cc(-c3csc(NC(=O)c4ccco4)n3)ccc21,22%,?,18%,-15%,?,/
Cn1ccc(C(=O)Nc2sc3c(c2C#N)CCC3)n1,0%,?,-2%,0%,11%,/
CN1CCN(C2=C(Cl)C(=O)C(c3cnc(N4CCCCC4)s3)=C(Cl)C2=O)CC1,4%,4%,-2%,9%,-4%,8%
CCOc1ccc(C2NC(=O)C(C#N)=C(S)N2c2ccc(C)cc2)cc1OC (stereo unspecified),-1%,17µM*,-2%,12%,0%,-13%
Cc1cc(OCC(=O)NC(Cc2c[nH]c3ccccc23)C(=O)O)ccc1Cl (stereo unspecified),/,?,/,/,/,-10%
Cc1c(Br)c(C(=O)N2CCc3ccccc32)nn1C,?,21µM*,30%,?,?,?
O=C(c1cc2c(=O)n3ccccc3nc2s1)N1CCOCC1,3.2µM*,19µM*,2.8µM*,4.1µM*,?,11µM*
Cc1cc(C)nc(Nc2nc3ccccc3[nH]2)n1,?,?,?,?,?,13µM*
O=C(Nc1nc2ccc(Cl)cc2s1)C1CCCO1 (stereo unspecified),3.5µM*,6.7µM*,1µM*,4.6µM*,?,22µM*
COc1ccc(-c2cc3nc(CCl)[nH]c(=O)c3s2)cc1,?,0.12µM*,?,?,?,/
COC(CNC(=O)c1cn(C)c2ccc(S(=O)(=O)N3CCOCC3)cc2c1=O)OC,-2%,0%,-1%,1%,6%,/
Fc1ccccc1COc1ccc(C(=S)N2CCCC2)cc1,?,17µM*,?,?,?,/
COc1ccccc1-c1cc(C(=O)N/N=C/c2ccc(C)s2)c2ccccc2n1,-2%,?,-1%,2%,7.3µM*,?

# Screens from PubChem BioAssay.
